Test results reported in PubChem BioAssay (NCI).
This is part of a sample that, as a whole, favours compounds with a hit. Of some 79,000 tested, about 15% had one in any assay. Values without a mark were called inactive. Active and inactive are the calls of the source. Rule as the data show it: active = growth inhibition above about 70%; inactive = the rest.

Assays:
[1] = NCI Yeast Anticancer Drug Screen. Data for the rad50 strain (AID 155);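 also: 0% = growth of vehicle-only cultures of the same strain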; conditions: S. cerevisiae rad50 strain growth inhibition, stronger effect = higher value
In short: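 Genetically altered yeast (DNA repair pathway); compound treatment; growth inhibition vs vehicle ctrl.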

[2] = NCI Yeast Anticancer Drug Screen. Data for the mec2-1 strain (AID 157); conditions: S. cerevisiae mec2-1 strain, stronger effect = higher value
In short: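 Each compound was tested on mec2-1 yeast, a strain altered in DNA damage repair or cell cycle control. Growth inhibition is reported relative to vehicle.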

[3] = NCI Yeast Anticancer Drug Screen. Data for the sgs1 mgt1 strain (AID 161);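 also: 0% = growth of cultures given vehicle only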; conditions: S. cerevisiae sgs1 mgt1 strain, stronger effect = higher value
In short: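 Genetically altered yeast, compound exposure, growth inhibition relative to vehicle.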

[4] = NCI Yeast Anticancer Drug Screen. Data for the cln2 rad14 strain (AID 165);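 also: 0% = growth equal to vehicle treated cultures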; conditions: S. cerevisiae cln2 rad14 strain, stronger effect = higher value
In short: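 Test compounds were added to cln2 rad14 yeast cultures; inhibition of growth was then determined by comparison with vehicle treatment.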

[5] = NCI Yeast Anticancer Drug Screen. Data for the bub3 strain (AID 167); conditions: S. cerevisiae bub3 mutant strain, stronger effect = higher value
In short: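 Yeast carrying a defined mutation is treated with each compound, and growth is compared with that of vehicle-exposed cells to give inhibition.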

[6] = NCI Yeast Anticancer Drug Screen. Data for the mlh1 rad18 strain (AID 175); conditions: S. cerevisiae mlh1 rad18 strain growth inhibition, stronger effect = higher value
In short: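 Inhibition values reflect reduced growth of mutant yeast versus vehicle-treated controls following compound exposure; the mutations affect DNA damage repair.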

[7] = at 5.0 µM (retest, dose inferred, filed as 0.5)
[8] = at 50.0 µM (retest, dose inferred, filed as 5.0)

O=[N+]([O-])c1ccccc1Oc1ccc([N+](=O)[O-])c(C(F)(F)F)c1
growth inhibition [1, 7]: -4%
growth inhibition [1, 8]: 83% (active)
growth inhibition ([1]; at 50.0 µM): 80.1% (active)
growth inhibition [2, 7]: -2%
growth inhibition [2, 8]: 74% (active)
growth inhibition ([2]; at 50.0 µM): 82.7% (active)
growth inhibition [3, 7]: 0%
growth inhibition [3, 8]: -24%
growth inhibition ([3]; at 50.0 µM): 92.5% (active)
growth inhibition [4, 7]: -8%
growth inhibition [4, 8]: 45%
growth inhibition ([4]; at 50.0 µM): 45.9%
growth inhibition [5, 7]: 2%
growth inhibition [5, 8]: 92% (active)
growth inhibition ([5]; at 50.0 µM): 95.3% (active)
growth inhibition [6, 7]: -1%
growth inhibition [6, 8]: 90% (active)
growth inhibition ([6]; at 50.0 µM): 92.7% (active)

O=[N+]([O-])c1ccc(N=C(Cl)C(Cl)(c2ccccc2)c2ccccc2)cc1
growth inhibition [1, 7]: 14%
growth inhibition [1, 8]: 97% (active)
growth inhibition ([1]; at 50.0 µM): 96.2% (active)
growth inhibition [2, 7]: 11%
growth inhibition [2, 8]: 97% (active)
growth inhibition ([2]; at 50.0 µM): 96.7% (active)
growth inhibition [3, 7]: -20%
growth inhibition [3, 8]: 98% (active)
growth inhibition ([3]; at 50.0 µM): 97% (active)
growth inhibition [4, 7]: 9%
growth inhibition [4, 8]: 97% (active)
growth inhibition ([4]; at 50.0 µM): 94.2% (active)
growth inhibition [5, 7]: 8%
growth inhibition [5, 8]: 96% (active)
growth inhibition ([5]; at 50.0 µM): 95.2% (active)
growth inhibition [6, 7]: 7%
growth inhibition [6, 8]: 97% (active)
growth inhibition ([6]; at 50.0 µM): 95.5% (active)

CCOC(=O)/C(C)=N/Nc1cc(Cl)ccc1O
growth inhibition [1, 7]: 0%
growth inhibition [1, 8]: 55%
growth inhibition ([1]; at 50.0 µM): 95.5% (active)
growth inhibition [2, 7]: 4%
growth inhibition [2, 8]: 32%
growth inhibition ([2]; at 50.0 µM): 94% (active)
growth inhibition [3, 7]: 4%
growth inhibition [3, 8]: 42%
growth inhibition ([3]; at 50.0 µM): 58%
growth inhibition [4, 7]: -62%
growth inhibition [4, 8]: 51%
growth inhibition ([4]; at 50.0 µM): 70.8% (active)
growth inhibition [5, 7]: -6%
growth inhibition [5, 8]: -15%
growth inhibition ([5]; at 50.0 µM): 34.5%
growth inhibition [6, 7]: 7%
growth inhibition [6, 8]: 63%
growth inhibition ([6]; at 50.0 µM): 88.8% (active)

O=C1OC(=O)C2C1C1C(c3ccccc3)=C(c3ccccc3)C2(O)C2C(=O)OC(=O)C12 (stereo not given)
growth inhibition [1, 7]: 25%
growth inhibition [1, 8]: 25%
growth inhibition ([1]; at 50.0 µM): 76.2% (active)
growth inhibition [2, 7]: 7%
growth inhibition [2, 8]: 7%
growth inhibition ([2]; at 50.0 µM): 81% (active)
growth inhibition [3, 7]: 16%
growth inhibition [3, 8]: 16%
growth inhibition ([3]; at 50.0 µM): 69.7%
growth inhibition [4, 7]: 17%
growth inhibition [4, 8]: 17%
growth inhibition ([4]; at 50.0 µM): 52.5%
growth inhibition [5, 7]: 4%
growth inhibition [5, 8]: 4%
growth inhibition ([5]; at 50.0 µM): 74% (active)
growth inhibition [6, 7]: 18%
growth inhibition [6, 8]: 18%
growth inhibition ([6]; at 50.0 µM): 29.7%

CCOC(=S)SSC(=S)NCCNC(=S)SSC(=S)OCC
growth inhibition [1, 7]: 9%
growth inhibition [1, 8]: 40%
growth inhibition ([1]; at 50.0 µM): 70.7% (active)
growth inhibition [2, 7]: 4%
growth inhibition [2, 8]: 72% (active)
growth inhibition ([2]; at 50.0 µM): 36.5%
growth inhibition [3, 7]: 13%
growth inhibition [3, 8]: 86% (active)
growth inhibition ([3]; at 50.0 µM): 79.8% (active)
growth inhibition [4, 7]: -1%
growth inhibition [4, 8]: 30%
growth inhibition ([4]; at 50.0 µM): 73.1% (active)
growth inhibition [5, 7]: 4%
growth inhibition [5, 8]: 91% (active)
growth inhibition ([5]; at 50.0 µM): 2.55%
growth inhibition [6, 7]: 11%
growth inhibition [6, 8]: 78% (active)
growth inhibition ([6]; at 50.0 µM): 76.4% (active)

CC(C)CCOc1ccc(/C=C\C(=O)O)cc1
growth inhibition [1, 7]: 3%
growth inhibition [1, 8]: 30%
growth inhibition ([1]; at 50.0 µM): 61.1%
growth inhibition [2, 7]: -2%
growth inhibition [2, 8]: 41%
growth inhibition ([2]; at 50.0 µM): 81.5% (active)
growth inhibition [3, 7]: -3%
growth inhibition [3, 8]: 38%
growth inhibition ([3]; at 50.0 µM): 30.1%
growth inhibition [4, 7]: -1%
growth inhibition [4, 8]: 87% (active)
growth inhibition ([4]; at 50.0 µM): 93.9% (active)
growth inhibition [5, 7]: 1%
growth inhibition [5, 8]: 54%
growth inhibition ([5]; at 50.0 µM): 71% (active)
growth inhibition [6, 7]: 6%
growth inhibition [6, 8]: 43%
growth inhibition ([6]; at 50.0 µM): 75% (active)

CC(=O)Nc1ccc(N=Cc2cc(Cl)cc(Cl)c2O)cc1
growth inhibition [1, 7]: 82% (active)
growth inhibition [1, 8]: 99% (active)
growth inhibition ([1]; at 50.0 µM): 80.2% (active)
growth inhibition [2, 7]: 90% (active)
growth inhibition [2, 8]: 99% (active)
growth inhibition ([2]; at 50.0 µM): 73.5% (active)
growth inhibition [3, 7]: 97% (active)
growth inhibition [3, 8]: 95% (active)
growth inhibition ([3]; at 50.0 µM): 89.3% (active)
growth inhibition [4, 7]: 54%
growth inhibition [4, 8]: 94% (active)
growth inhibition ([4]; at 50.0 µM): 53%
growth inhibition [5, 7]: 97% (active)
growth inhibition [5, 8]: 97% (active)
growth inhibition ([5]; at 50.0 µM): 81.7% (active)
growth inhibition [6, 7]: 80% (active)
growth inhibition [6, 8]: 99% (active)
growth inhibition ([6]; at 50.0 µM): 65.8%

NCCNC[Si](c1ccccc1)(c1ccccc1)c1ccccc1
growth inhibition [1, 7]: -13%
growth inhibition [1, 8]: 92% (active)
growth inhibition ([1]; at 50.0 µM): 7.6%
growth inhibition [2, 7]: -3%
growth inhibition [2, 8]: 92% (active)
growth inhibition ([2]; at 50.0 µM): -21.4%
growth inhibition [3, 7]: -10%
growth inhibition [3, 8]: 84% (active)
growth inhibition ([3]; at 50.0 µM): 8.2%
growth inhibition [4, 7]: -4%
growth inhibition [4, 8]: 96% (active)
growth inhibition ([4]; at 50.0 µM): 5.3%
growth inhibition [5, 7]: -10%
growth inhibition [5, 8]: 94% (active)
growth inhibition ([5]; at 50.0 µM): 17.6%
growth inhibition [6, 7]: -12%
growth inhibition [6, 8]: 87% (active)
growth inhibition ([6]; at 50.0 µM): 11.4%

O=C(c1ccccc1)c1ccc2cccc(O)c2n1
growth inhibition [1, 7]: 19%
growth inhibition [1, 8]: 63%
growth inhibition ([1]; at 50.0 µM): 88.8% (active)
growth inhibition [2, 7]: -18%
growth inhibition [2, 8]: 31%
growth inhibition ([2]; at 50.0 µM): 91.5% (active)
growth inhibition [3, 7]: -11%
growth inhibition [3, 8]: 55%
growth inhibition ([3]; at 50.0 µM): 90.8% (active)
growth inhibition [4, 7]: 5%
growth inhibition [4, 8]: 34%
growth inhibition ([4]; at 50.0 µM): 88.8% (active)
growth inhibition [5, 7]: -21%
growth inhibition [5, 8]: 77% (active)
growth inhibition ([5]; at 50.0 µM): 91.7% (active)
growth inhibition [6, 7]: -19%
growth inhibition [6, 8]: 77% (active)
growth inhibition ([6]; at 50.0 µM): 89.4% (active)

O=C(CCCO)N/N=C\c1ccc([N+](=O)[O-])s1
growth inhibition [1, 7]: 5%
growth inhibition [1, 8]: 31%
growth inhibition ([1]; at 50.0 µM): 18.8%
growth inhibition [2, 7]: -7%
growth inhibition [2, 8]: 23%
growth inhibition ([2]; at 50.0 µM): -3.55%
growth inhibition [3, 7]: 8%
growth inhibition [3, 8]: 39%
growth inhibition ([3]; at 50.0 µM): 31.8%
growth inhibition [4, 7]: -2%
growth inhibition [4, 8]: 20%
growth inhibition ([4]; at 50.0 µM): 72.2% (active)
growth inhibition [5, 7]: -1%
growth inhibition [5, 8]: 17%
growth inhibition ([5]; at 50.0 µM): 5.5%
growth inhibition [6, 7]: 12%
growth inhibition [6, 8]: 74% (active)
growth inhibition ([6]; at 50.0 µM): 62.2%
